Assay results as given in PubChem BioAssay AID686979 (National Center for Advancing Translational Sciences (NCATS), 2013).
The campaign covered roughly 420,000 compounds. About 50,000 (12%) were called active. About 26% were inconclusive and are not listed. The sample holds actives, similar compounds and a random draw of the others, so the mix is not that of the screen. Calls come from the whole dose curve; as a rule, active = well fitted inhibition curve with a large enough effect; inconclusive = small, poorly fitted or top-dose-only effect; inactive = flat fitted curve, though single readings scatter. Where a SMILES comes first, the peptide text is derived from it. Bridges are numbered along the chain shown (N, C = ends). [ ]: non-standard residue; d: D form. The star is where a group is joined. X4 = CC[C@H](C)CCCCC(=O)*; Dab = NCC[C@H](N)C(=O)O

Assay: qHTS for Inhibitors of human tyrosyl-DNA phosphodiesterase 1 (TDP1): qHTS in cells in presence of CPT; note: nearly all actives have a fitted effect of over 55% in size
Conditions: chicken DT40 Tdp1-/-;hTDP1 cells + 20 nM CPT, ATP luminescence, 48 h; series mostly up to 46.2 µM; activity change, negative = growth inhibition: at the top concentration
Outline: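 Chicken DT40 Tdp1-/- cells stably complemented with human TDP1 were seeded at 400 cells/well in medium containing 20 nM camptothecin, exposed to pin-transferred compounds, and grown at 37 °C for at least 48 hr. Viability was read as ATP luminescence.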
% is set by controls: 0 for no effect and ±100 for the full control effect; potency is the fitted concentration of half-maximal effect.

SMILES	activity change, negative = growth inhibition	Potency
COc1ccc(CNc2nc(NCc3ccc(OC)cc3)c3ncn(C4CCCC4)c3n2)cc1		3.26 µM (active)
O=C(Cc1ccccn1)c1ccc(O)cc1O	-7.64% (inactive)	
COc1ccc(CCNC(=O)c2ccc(CSCc3ccc(C)cc3)o2)cc1OC		14.6 µM (active)
C#CC(C)(C)NC(=O)c1cnc(-c2ccccc2)nc1-c1ccccc1	-19.4% (inactive)	
Nc1ncnc2c1ncn2[C@@H]1O[C@H](CNCc2cccn2-c2nccs2)[C@@H](O)[C@H]1O	-14.9% (inactive)	
CCn1ccnc1CN(C)Cc1nc(-c2ccc3c(c2)OCO3)no1	-11.6% (inactive)	
COCCN(CCOC)c1nc(N)c2c(N)nc3c(c2c1C#N)CC(=O)N3Cc1ccc(Cl)cc1	-6.53% (inactive)	
O=C(COC(=O)c1ccncc1)c1ccccc1	-3.52% (inactive)	
O=C(CNC(=O)c1cccnc1)N/N=C/c1cc(Br)c(O)c(Br)c1	-5.42% (inactive)	
O=C(CCCn1c(=O)[nH]c2cc(Cl)ccc2c1=O)NCCN1CCN(c2ccccc2)CC1		23.1 µM (active)
CC1(C)CCCC2=C1CC1C(=O)N(c3ccccc3)C(=O)C1C2 (stereo not drawn)	-11.4% (inactive)	
COc1ccc(CC(=O)NCc2nnc(SCC(=O)Nc3nccs3)n2C)cc1	-10.1% (inactive)	
N#CC1=C(N)Oc2c(ccc3cccnc23)C1c1ccncc1 (stereo not drawn)	-20.9% (inactive)	
Cc1cc(OC(C)C(=O)NC2CC(C)(C)NC(C)(C)C2)c2c(C)cc(=O)oc2c1 (stereo not drawn)	2.25% (inactive)	
CCNC(=O)CCc1nc(-c2ccc(C(C)(C)C)cc2)no1		16.4 µM (active)
CCN(CC)C(=O)C1=C(C)N(Cc2ccc(F)cc2)C(=O)C(CC(=O)NCc2cccc3ccccc23)C1 (stereo not drawn)	-26% (inactive)	
CCC1CCC2(CC1)NC(=O)N(CC(=O)Nc1ccc(OC)cc1)C2=O (stereo not drawn)	-25.3% (inactive)	
CCNC(=S)N(CCN(CC)CC)Cc1cc2cc3c(cc2[nH]c1=O)OCO3	-19.8% (inactive)	
CSCCC(NC(=O)c1ccco1)C(=O)NCCc1ccc(F)cc1 (stereo not drawn)	-11.6% (inactive)	
CC1CCN(C(=O)c2ccc3c(=O)n4c(nc3c2)CCCCC4)CC1	-3.88% (inactive)	
COCCN(C(=O)CSCc1ccc(C)cc1)c1c(N)n(CC(C)C)c(=O)[nH]c1=O	9.75% (inactive)	
CCOc1cc(/C=C(/C#N)c2ccc(Cl)cc2)cc(Cl)c1OCC(=O)O	-4.71% (inactive)	
CC(=O)c1c(C)[nH]c(C(=O)OCC(=O)Nc2c(C)cccc2C)c1C		20.6 µM (active)
C=CC(C1=CC(=O)C=CC1=O)c1ccc(O)cc1 (stereo not drawn)		1.64 µM (active)
Cc1ccc(NC(=O)CC2S/C(=N/N=C3\CCCc4ccccc43)NC2=O)cc1 (stereo not drawn)	-0.71% (inactive)	
COc1ccccc1OCC(=O)OCc1cc(-c2ccco2)on1	-10.3% (inactive)	

SMILES	activity change, negative = growth inhibition	Potency
COc1cc(CN2CCCC(C(=O)c3ccc(SC)cc3)C2)cc(Cl)c1O (stereo not drawn)		11.6 µM (active)
Cc1nc2ccccc2c(C(=O)O)c1-c1ccccn1	-9.02% (inactive)	
COc1ccc(CN2C(=O)C(C)S/C2=N/N=C/c2ccco2)cc1 (stereo not drawn)	-9.51% (inactive)	
COc1cc2c(cc1OC)C(C(=O)Nc1cc(C)c(OC)c(C)c1)CC(=O)N2 (stereo not drawn)	-5.19% (inactive)	
Cn1c(=O)c(-c2ccccc2)nc2cnc(N3CCNCC3)nc21	-14.6% (inactive)	
C[C@@H]1CN([C@@H](C)CO)C(=O)c2cc(NC(=O)C3CC3)ccc2O[C@H]1CN(C)C	-17.6% (inactive)	
CN(C)/C=C(/C(=O)c1ccccc1)S(=O)(=O)c1ccc(Cl)cc1	0.918% (inactive)	
COc1cccc(OCC(=O)NCCS(=O)(=O)N2CCN(c3ccccc3)CC2)c1	-18.7% (inactive)	
O=C(NCCCN1CCCCCC1)C1CC(=O)N(C2CCCC2)C1 (stereo not drawn)	-2.68% (inactive)	
CC1CCCCN1S(=O)(=O)CCNC(=O)c1ccccc1 (stereo not drawn)	-22.8% (inactive)	
c1ccc2cc(CCCc3cc4ccccc4cn3)ncc2c1	-26.5% (inactive)	
COc1ccc(NC(=O)CNC(=O)Cc2ccccc2)cc1OC	1.52% (inactive)	
O=C(c1cc(C(=O)N2CCN(c3ccc(F)cc3)CC2)cc([N+](=O)[O-])c1)N1CCN(c2ccc(F)cc2)CC1		8.2 µM (active)
Brc1cccc(-c2nnn3c2nc(NC2CCCCC2)c2ccccc23)c1	0.81% (inactive)	
COc1ccc(Nc2oc(-c3ccccc3Cl)nc2C#N)cc1		2.91 µM (active)
CCCCn1c(N)c(N(CC(C)C)C(=O)CN(C)S(=O)(=O)c2ccc(F)cc2)c(=O)[nH]c1=O	12.9% (inactive)	
COc1ccc(C(=O)NC2=NCCS2)c(OC)c1	-19% (inactive)	
O=C(C1CCCN(S(=O)(=O)c2ccccc2)C1)N1CCN(c2ccc(F)cc2)CC1 (stereo not drawn)		11.6 µM (active)
Cc1ccc(NC(=O)c2sccc2C)cc1[N+](=O)[O-]	5.4% (inactive)	
CCOc1ccc(NC(=O)CCC(=O)NNC(=O)NC2CCCCC2)cc1	-25.9% (inactive)	
COC(=O)Cc1ccc(OCC(=O)NC2CCCC2)cc1	0.687% (inactive)	
Cc1ccc(C(C)NC(=O)Cn2nc(C)c([N+](=O)[O-])c2C)cc1 (stereo not drawn)	-9.96% (inactive)	
Cn1cccc1C(=O)N1CCC2(CC1)CN(c1cccc(-c3ccccc3)c1)C2		18.4 µM (active)
CCOc1ccc(C2C(C#N)=C(N)N(N(C)C)C3=C2C(=O)CCC3)cc1 (stereo not drawn)	-4.52% (inactive)	
CN(Cc1ccc(C(F)(F)F)cc1)C(=O)[C@H]1O[C@@H](n2cnc3c(N)ncnc32)[C@H](O)[C@@H]1O	-2.52% (inactive)	
COC(=O)C1(C)NC(c2ccccc2OC)C2C(=O)N(c3ccccc3)C(=O)C21 (stereo not drawn)	-4.8% (inactive)	

SMILES	activity change, negative = growth inhibition	Potency
CN(c1ccccc1)S(=O)(=O)c1ccc(Cl)c(C(=O)OCC(=O)NCc2ccco2)c1	-17.2% (inactive)	
COc1ccc(CC(=O)N2CC(=O)Nc3ccc(Br)cc3C2c2ccc(F)cc2)cc1OC (stereo not drawn)		16.4 µM (active)
O=C(CCCn1c(=O)c2sccc2n(CC(=O)NCC2CCCO2)c1=O)NCc1ccco1 (stereo not drawn)	2.51% (inactive)	
COc1ccc(NC(=O)CCC(=O)Nc2cc(OC)c(NC(=O)c3ccco3)cc2OC)c(OC)c1	-26.9% (inactive)	
COC(=O)C(C)Oc1ccc2c(c1)O/C(=C\c1cccc(Br)c1)C2=O (stereo not drawn)	-0.346% (inactive)	
O=C(/C=C/c1cccc(F)c1)NC1CC1	14.9% (inactive)	
O=c1c2ccccc2ncn1/N=C/c1ccccc1	-6.74% (inactive)	
O=C(COC(=O)c1cnccn1)Nc1ccc(Cl)cc1C(F)(F)F		inactive
CCN(C(=O)CSc1nnc(-c2ccncc2)o1)c1ccccc1	-8.99% (inactive)	
Cc1cc(C)c(S(=O)(=O)NCC(c2ccc3c(c2)OCO3)N2CCOCC2)c(C)c1 (stereo not drawn)	-0.185% (inactive)	
COCCCNc1nc2c(-c3cccc(C)c3)nnn2c2ccc(Cl)cc12		11.6 µM (active)
O=C(NCC1CCCO1)c1ccc2ccccc2n1 (stereo not drawn)	-6.77% (inactive)	
CC[C@H](C)CCCCC(=O)N[C@@H](CCN)C(=O)N[C@H](C(=O)N[C@@H](CCN)C(=O)N[C@H]1CCNC(=O)[C@H]([C@@H](C)O)NC(=O)[C@H](CCN)NC(=O)[C@H](CCN)NC(=O)[C@H](CC(C)C)NC(=O)[C@@H](CC(C)C)NC(=O)[C@H](CCN)NC1=O)[C@@H](C)O (X4-[Dab]T[Dab][Dab][Dab][dL]L[Dab][Dab]T; lactam 4-C)	7.64% (inactive)	
CS(=O)(=O)c1ccc(-c2nnc(NC(=O)c3ccc4c(c3)OCCO4)o2)cc1	-17.5% (inactive)	
Cc1ccc(S(=O)(=O)N(C)C)cc1NC(=O)C(C)OC(=O)c1ccc2ccccc2n1 (stereo not drawn)	-5.45% (inactive)	
O=C(Nc1ccc(N2CCOCC2)cc1)c1cccc(S(=O)(=O)N2CCOCC2)c1	-10% (inactive)	
CCOC(=O)c1ccc(COC(=O)CCc2nc(-c3ccccc3)c(-c3ccccc3)o2)cc1	-16% (inactive)	
CCOc1ccc(NC(=O)c2cc(S(=O)(=O)N3CCCC3)c[nH]2)cc1	-13.5% (inactive)	
CC(C)Cn1cc(-c2cncc3nccn23)cn1	5.95% (inactive)	
Cc1ccc(-c2nnc(CN3CCN(C)CC3)o2)cc1	-20.5% (inactive)	
COc1cccc(OC)c1C(=O)N1CCN(Cc2cccnc2)CC1	0.63% (inactive)	
Cc1cc(C)cc(NS(=O)(=O)c2ccc(Oc3ncc(C(F)(F)F)cc3Cl)cc2)c1		23.1 µM (active)
COc1ccc(-c2c3c(=O)n(C)c(=O)n(C)c3cn2NC(C)=O)cc1	-0.679% (inactive)	
CC(=O)c1ccc(S(=O)(=O)N2CCC3(CC2)OCCO3)cc1	-1.56% (inactive)	
COc1ccc(/C(C)=N/NC(=O)c2ccc3nc[nH]c3c2)cc1	-3.72% (inactive)	
Cc1cccc(NC(=O)CSc2nc3c(c(=O)[nH]2)CCC3)c1C	4.77% (inactive)	

SMILES	activity change, negative = growth inhibition	Potency
O=C(CCN1C(=O)c2ccccc2C1=O)NCCCn1ccnc1	8.16% (inactive)	
COc1ccc(C2=NN(c3nc4ccccc4s3)C(=O)C2)cc1		20.6 µM (active)
c1ccc2c(c1)CSc1sccc1C2=C1CCNCC1		20.6 µM (active)
COc1cccc(-c2nc3cc(C)ccc3o2)c1	-20.2% (inactive)	
COc1ccc2c(c1)c(=Cc1ccc(N(C)C)cc1)c1cc(-c3ccccc3)[n+](C)n12		0.92 µM (active)
Cc1ccc(CNC(=O)CSc2c(C)cnc3c2c(=O)n(C)c(=O)n3C)cc1	2.07% (inactive)	
COc1ccc(S(=O)(=O)NCC(=O)NC2CC2)cc1OC	6.46% (inactive)	
C=Cn1c(C(=O)O)ccc1-c1ccc(OC)cc1	-3.64% (inactive)	
NC1=NC(c2ccc([N+](=O)[O-])cc2)N(c2ccc(F)cc2)C(N)=N1 (stereo not drawn)	-21.7% (inactive)	
C=CCC1(C(=O)N(C)Cc2ccccc2)CCN(C(=O)OC(C)(C)C)CC1		14.6 µM (active)
COc1ccccc1/C=N\Nc1cc(C)nc(-n2nc(C)cc2C)n1		6.51 µM (active)
C=CCC[C@@H](CCCCC)OC(=O)/C=C/[C@@H](O)[C@H](O)C[C@H](O)CC=C		23.1 µM (active)
CCOC(=O)Cc1cc(=O)[nH]c(/N=C(\N)Nc2ccc(OC)cc2)n1	-18.9% (inactive)	
COC(=O)C1=C(N)Oc2c(oc(CO)cc2=O)C1c1c(F)cccc1Cl (stereo not drawn)	-3.14% (inactive)	
CCCn1cc(S(=O)(=O)c2ccc(C)cc2)c(=O)c2cc(OCC)ccc21	-18.5% (inactive)	
COc1ccccc1CNC(=O)C1CCN(S(=O)(=O)c2ccc3c(c2)OCCO3)CC1	0.517% (inactive)	
COc1cc(C(=O)NCCS(=O)(=O)N2CCN(c3ccccc3)CC2)cc(OC)c1OC		20.6 µM (active)
C#CCCOC(=O)N1C2=NC(C(=O)OC)=C(C(=O)OC)[C@@H]3N(C)c4ccc(OC)cc4[C@]23C[C@H]1C(=O)OC	-29.4% (inactive)	
COc1ccc(/C=N/NC(=O)c2ccccc2)cc1OS(=O)(=O)c1ccccc1	-71.7% (inactive)	
Cc1c(C(=O)Nc2cccc(-c3nnc4n3CCCCC4)c2)oc2ccccc12		14.6 µM (active)
Cc1ccc2c(C(=O)CN3CCCC3)c(C)[nH]c2c1	-19.6% (inactive)	
CCc1nnc(NS(=O)(=O)c2ccc(N=Cc3c(C)[nH]n(-c4ccc(C)cc4)c3=O)cc2)s1		11.6 µM (active)
O=C(NC(=S)N1CCc2ccccc21)c1ccco1	20.5% (inactive)	
Cc1ccc(C(=O)OC2=CC(=O)CC(C)(C)C2)cc1	-2.38% (inactive)	
Cc1ccc(OC(=O)CSc2nnc(-c3cccs3)o2)cc1	1.42% (inactive)	
